Data published in ChEMBL document CHEMBL4513216, “Probing the Open Global Health Chemical Diversity Library for Multistage-Active Starting Points for Next-Generation Antimalarials” (ACS Infect Dis, 2020).
Hit rate of the full screen: of about 69,000 compounds, about 8,600 (12%) showed an effect of 50% or more. The full list was thinned out, with strong results kept by preference.

Tested on: Plasmodium berghei
Experiment: Screen against P. berghei liver stage (PbLuc), transformed with Luciferase, at 10uM
Format: functional, HepG2
Conditions: tested at 10 uM

SMILES	INHIBITION
Cc1nnc2n1CC(CNc1ncnc3ccccc13)CC2 (stereo not drawn)	22%
O=C(c1ccco1)N1CCO[C@@H]2CNCC[C@@H]2C1	-0.388%
O=C(Cc1cccs1)NS(=O)(=O)c1cccc2cnccc12	36.3%
c1ccc(Oc2nccnc2C2CCN(C3CCOCC3)CC2)cc1	-38.3%
CCOCCCNC(=O)C1(C)CCC(=O)N1c1ccccc1OC (stereo not drawn)	32.1%
CC(C)COC1CC2(CCN(C(=O)Cc3ccccn3)CC2)C1	64.7%
N#Cc1cc(F)ccc1NCC1CCS(=O)(=O)CC1	-3.26%
COc1ccc2c(c1)OCC(Cc1ccc(C)nc1N)C2 (stereo not drawn)	57.2%
Cc1cnn(C2CCN(Cc3ccccc3)C2)c1N (stereo not drawn)	56.1%
COCCNc1ccc(CNCc2cnc3nc(C)cc(C)n23)cc1	-45.7%
CO[C@H]1CC[C@H]2[C@H]1OCCN2Cc1ccc(F)c(F)c1	22.4%
CCN1C(=O)CCC12CCCN(Cc1ccc(F)cc1)CC2 (stereo not drawn)	-24.5%
COc1ccc(C2CC(=O)Oc3cc(C)[nH]c(=O)c32)c(OC)c1 (stereo not drawn)	45.7%
Cc1cccc(CNC2CC3(CCN(CCO)CC3)c3ccccc32)n1 (stereo not drawn)	52.1%
CCOc1ccc(CN(CC)C(=O)c2ccc(C)[nH]c2=O)cc1OC	20.85%
CN1CCN(C2CCN(c3ccnc(-c4ccccc4)n3)CC2)C1=O	91.1%
COc1cccc(CNC(=O)CCOc2ccccc2C)c1	2.43%
CC(=O)c1cccc(OC(C)C(=O)Nc2cnn(CCN(C)C)c2)c1 (stereo not drawn)	34.2%
Cn1cc(N2CC3(CCN(CC4CC4)C3)CC2=O)cn1 (stereo not drawn)	15.3%
COc1cc(N2CC[C@@H](O)[C@@H]2Cc2ccncc2)ncn1	43.9%
O=C([C@@H]1CSCN1)N1CC2(CCNCC2)c2cc(Cl)ccc21	38.5%
Nc1nc2c(c(NCC(c3cccnc3)N3CCOCC3)n1)CCCC2 (stereo not drawn)	-21.3%
c1cc(CN2CCC3(CCOCC3COCC3CC3)CC2)ccn1 (stereo not drawn)	-20.8%
CCNC(=O)C1(Cc2cc(-c3ccccc3)no2)CCCN(C(C)C)C1 (stereo not drawn)	4.41%
Cc1nc(C)n(CC2CN(Cc3ccccc3C#N)CCO2)n1 (stereo not drawn)	5.9%
CC(=O)N1C[C@H](NC(=O)c2ccnc(N)c2)[C@@H](C(C)C)C1	19.1%
CCCc1n[nH]c(C2CN(C(=O)c3ccc(C)[nH]c3=O)CCO2)n1 (stereo not drawn)	40.2%
CCCc1nnc(NC(=O)Cc2c(C)nc(C)[nH]c2=O)s1	16.585%
